# Assay results published in PMC4336329 (PLoS ONE, 2015).
# Out of some 310,000 compounds screened, about 14,000 (4.5%) showed an effect of 50% or more. Effects have a minus sign here. Only a selection was taken, and strong results are over-represented in it overall.
# Target: human ether-à-go-go-related gene (hERG) potassium channel (human, UniProt Q12809)
# Assay: primary screen, population patch clamp on CHO cells stably expressing hERG; higher = less effect of the substance
# 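Also: peak tail current of the secondary pulse compared with the same well before compound.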
# human ether-à-go-go-related gene (hERG) potassium channel, sequence (Q12809 whole entry, looked up): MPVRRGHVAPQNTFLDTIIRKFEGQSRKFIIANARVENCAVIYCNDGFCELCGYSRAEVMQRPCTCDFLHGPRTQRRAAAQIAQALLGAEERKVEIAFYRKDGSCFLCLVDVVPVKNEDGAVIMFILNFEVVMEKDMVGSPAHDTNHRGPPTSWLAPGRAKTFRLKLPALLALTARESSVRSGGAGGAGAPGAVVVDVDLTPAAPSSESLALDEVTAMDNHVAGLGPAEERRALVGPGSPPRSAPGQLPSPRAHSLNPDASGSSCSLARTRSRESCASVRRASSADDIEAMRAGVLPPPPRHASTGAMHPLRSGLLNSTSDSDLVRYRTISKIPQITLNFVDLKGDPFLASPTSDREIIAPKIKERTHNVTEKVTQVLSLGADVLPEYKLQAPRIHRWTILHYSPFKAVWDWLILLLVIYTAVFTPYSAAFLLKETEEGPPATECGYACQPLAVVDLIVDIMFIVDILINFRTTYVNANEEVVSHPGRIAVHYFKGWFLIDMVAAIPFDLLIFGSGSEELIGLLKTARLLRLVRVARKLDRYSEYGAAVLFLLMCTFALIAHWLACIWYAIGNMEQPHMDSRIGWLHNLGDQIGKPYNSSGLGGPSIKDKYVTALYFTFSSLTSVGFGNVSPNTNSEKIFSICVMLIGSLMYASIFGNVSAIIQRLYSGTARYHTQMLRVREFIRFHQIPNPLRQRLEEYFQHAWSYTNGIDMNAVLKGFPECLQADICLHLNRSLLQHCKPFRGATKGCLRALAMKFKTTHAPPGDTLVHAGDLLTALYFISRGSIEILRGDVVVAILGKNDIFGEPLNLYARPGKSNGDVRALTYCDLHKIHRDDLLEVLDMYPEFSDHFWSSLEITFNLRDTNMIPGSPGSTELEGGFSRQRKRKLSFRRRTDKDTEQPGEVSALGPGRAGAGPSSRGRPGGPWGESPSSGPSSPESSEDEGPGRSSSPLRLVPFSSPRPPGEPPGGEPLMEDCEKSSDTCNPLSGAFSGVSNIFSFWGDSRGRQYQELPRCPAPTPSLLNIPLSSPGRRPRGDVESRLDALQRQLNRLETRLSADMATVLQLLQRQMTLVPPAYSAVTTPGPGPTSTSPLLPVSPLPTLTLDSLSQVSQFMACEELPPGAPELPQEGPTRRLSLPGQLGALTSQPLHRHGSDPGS
row,Compound,"hERG current change (%, negative = inhibition) at 10uM [%]"
1,COc1ccc(C2=C(Nc3ccc(C)cc3)c3ccccc3C2=O)cc1,3.57
2,CN(C)c1oc(/C=C/c2ccccc2)nc1C#N,8.93
3,COc1cccc(NC(=O)C2CCN(S(C)(=O)=O)CC2)c1,-7.92
4,O=C(NCC(=O)N(CC1CCCO1)C1(C(=O)NC2CCCC2)CCCCC1)c1ccccc1 (stereo not drawn),3.96
5,COC(=O)c1ccc(CN2CCCCC2)cc1,1.45
6,COc1ccc(N=C2SC(CC(=O)Nc3ccccc3)C(=O)N2CCN2CCOCC2)cc1 (stereo not drawn),-23.1
7,CC(C)[C@H](NC(=O)c1ccccc1)C(=O)OCC(=O)c1ccc2c(c1)NC(=O)CO2,-26.3
8,O=C(COc1ccc(Cl)cc1)N1CCCC1,-7.47
9,CCCc1ccc(C(=O)O/N=C(\N)c2ccccn2)cc1,-0.642
10,CC(C)=C1C2CCC1C1C(=O)N(NC(=O)c3ccco3)C(=O)C21 (stereo not drawn),-4.72
11,CCOc1ccc(C(CC(=O)O)NC(=O)C23CC4CC(CC(C4)C2)C3)cc1OC (stereo not drawn),30.2
12,COc1cccc(C(=O)NCC(=O)OCC(=O)c2ccccc2)c1,2.59
13,CN(CCOc1ccccc1)C(=O)c1cc([N+](=O)[O-])ccc1N1CCOCC1,-27.3
14,Cc1cc(C)c2cc(CN(CCO)C(=O)Nc3ccc(Cl)cc3)c(=O)[nH]c2c1,-1.76
15,CCc1ccc(OCC2NCCc3cc(OC)c(OC)cc32)cc1 (stereo not drawn),-45.2
16,Cc1ccnc(SCCn2c(N3CCN(c4ccccc4)CC3)nc3c2c(=O)[nH]c(=O)n3C)n1,-17.3
17,NC(=O)c1cccnc1OCC(F)(F)F,2.21
18,COc1ccc(CN2CCC(C(=O)N3CCCC(C)C3)CC2)cc1OC.O=C(O)C(=O)O (stereo not drawn),-19.2
19,CC1=C(C(=O)N2CCCCCC2)C2(CCC(C)CC2)OC1=O (stereo not drawn),2.11
20,O=C1NC(=O)C(CCc2ccncc2)(CCc2ccncc2)C(=O)N1CCc1ccc(F)cc1,-68.5
21,CCOc1cccc(CN2CCC(n3nccc3NC(=O)c3ccc4c(c3)OCO4)CC2)c1,-43.2

row,Compound,"hERG current change (%, negative = inhibition) at 10uM [%]"
1,Cc1ccc(CNC(=O)C2CCN(C(=O)Nc3ccccc3)CC2)cc1,-16.3
2,O=C(COC(=O)c1cc([N+](=O)[O-])ccc1N1CCOCC1)c1ccc(Br)cc1,-44.6
3,C=CCn1c(SCCN2CCCCC2)nc2c1c(=O)[nH]c(=O)n2C,-47.3
4,CCN(c1ccccc1)S(=O)(=O)c1ccc(Oc2ccc(-n3ccnc3)cc2)nc1,-77.4
5,CCNC(=O)c1cc2c(=O)n3cccc(C)c3nc2n(CCc2ccccc2)c1=N,-80.3
6,Cc1nc2c(o1)CCc1ccccc1C2N1CCN(C)CC1.O=C([O-])/C=C\C(=O)[O-] (stereo not drawn),12.4
7,COc1ccccc1C(=O)N/C(N)=N/c1nc2ccccc2o1,1.36
8,CC(Sc1ccc(Cl)cc1)C(=O)Nc1ccc(S(=O)(=O)N2CCOCC2)cc1 (stereo not drawn),-22.7
9,CC(C)CSc1nnc2c3ccccc3n(C)c2n1,-11.9
10,CN(c1ccc(OCC(=O)OCC(=O)Nc2ccc(F)cc2)cc1)S(=O)(=O)c1ccc(Cl)cc1,-59.2
11,Cc1cccc(CCN2C(Nc3ccccc3)=NC[C@@H]2CC(C)C)c1,-67.5
12,CC(C)Cc1n[nH]c(=O)[nH]1,-6.31
13,Cc1ccnc(NC(=O)Cc2ccc([N+](=O)[O-])cc2)c1,-12.4
14,COc1ccccc1CCc1nnc(CCC(=O)N(C)Cc2cccc3cnccc23)o1,-35.3
15,CC(=O)c1c(CSc2ccccc2)oc2ccc(O)c(CN(C)C)c12.Cl,-70.8
16,COc1ccccc1C(C#N)N1N=C(C)CC1c1ccccc1 (stereo not drawn),1.69
17,Cl.c1ccc2c(N3CCNCC3)cccc2c1,10.9
18,Cc1cc(N2CCN(C)CC2)nc2ccc(NC(=S)NCCC(C)C)cc12,-51.2
19,COC(=O)c1ccccc1NC(=O)c1cc[n+](C)cc1,11.8
20,CCOC(=O)N1CCC(N2Cc3cccc(C(=O)Nc4cc(F)ccc4F)c3C2=O)CC1,-23.1
21,Cc1ccc(NC(=O)c2nsc(Cl)c2Cl)cc1,5.34

row,Compound,"hERG current change (%, negative = inhibition) at 10uM [%]"
1,CCOC(=O)c1cnc(SCC(=O)Nc2ccc(NC(C)=O)c(OC)c2)nc1N,2.44
2,Cc1ccc(Cc2nnc(SCC(=O)Nc3ccc(C)cc3C)[nH]c2=O)cc1,5.33
3,O=C(CNC(=O)c1ccc(Cl)cc1)c1ccccc1,-9.6
4,Cl.N=c1sccn1CC(=O)Nc1ccc(S(=O)(=O)N2CCOCC2)cc1,-5.32
5,CC(C(=O)Nc1cccc(Br)c1)c1ccc([N+](=O)[O-])cc1 (stereo not drawn),-47.3
6,COc1ccc(CN(Cc2ccccn2)S(=O)(=O)c2ccc(-n3cnnn3)c(OC)c2)cc1,-47.2
7,O=S(=O)(c1ccc(F)cc1)N1CCC(O)(c2ccc3c(c2)OCO3)CC1,-42
8,C=CCNC(=O)CN1N=C(c2ccc(C)cc2)CCC1=O,-44.3
9,CC1(C)Cc2cccc(OCC(=O)N3CCN(c4ccccc4F)CC3)c2O1,-22.4
10,O=C(CSc1ccc2nnc(-c3ccccc3)n2n1)NCc1ccco1,-72.2
11,O=C(c1ccccc1)c1ccc(OCC(O)CN2CCN(Cc3ccccc3)CC2)cc1 (stereo not drawn),-73.4
12,Cc1ccc2c(c1)nnn2C1CCN(CC(=O)NCCc2ccccc2)CC1,-50.4
13,Cc1nn(CC(=O)Nc2ccccn2)c(C)c1Br,15.3
14,Cc1nc2cc(NCc3ccc(Cl)cc3)ccc2n1C,-70.6
15,O=C(NC1CC1)C1CCN(S(=O)(=O)c2cc([N+](=O)[O-])ccc2Cl)CC1,-28
16,CCCCC(c1nnnn1Cc1ccco1)N1CCN(C(=O)c2ccco2)CC1.Cl (stereo not drawn),-51.8
17,O=Cc1ccc(N2N=C(c3ccccc3)CC2c2ccccc2)cc1 (stereo not drawn),24.3
18,CNC(=O)c1c(NC(NC(=O)c2ccco2)C(=O)c2ccc(Cl)cc2)sc2c1CCCC2 (stereo not drawn),-20.3
19,CC(C)N1CCN(Cc2ccc3nsnc3c2)CC1CCO (stereo not drawn),8.66
20,CCCn1cnc2cc(NCc3ccccn3)ccc21,-18.8
21,CCCNC(=O)C/C(C)=N/NC(=O)C(=O)Nc1ccccn1,29.4

row,Compound,"hERG current change (%, negative = inhibition) at 10uM [%]"
1,CN1CCN(c2nc(N)cc(=O)[nH]2)CC1,15.2
2,N#Cc1cc(F)c(N2CCNCC2)cc1Cl,3.42
3,O=C1C2CCCN2C(c2ccc(Cl)c(Cl)c2)N1c1ccccn1 (stereo not drawn),-10
4,Cc1cc(C)c(S(=O)(=O)N2CCN(C(=O)c3ccc(-n4cncn4)c([N+](=O)[O-])c3)CC2)c(C)c1,-62.5
5,O=C1CNC(=O)N1,13.6
6,Cc1c(C(=O)N(Cc2ccccc2)Cc2cccs2)cnn1-c1ccc(Cl)cc1,-3.32
7,CCOC(=O)C1=C(C)N=c2s/c(=C\c3ccc(O)c([N+](=O)[O-])c3)c(=O)n2C1c1ccccc1OC (stereo not drawn),-61.7
8,COc1ccccc1N1CCN(CCCNC(=O)Nc2ccccc2)CC1,-59.8
9,Cc1sc2ncnc(N3CCN(CCOc4ccc(Cl)cc4)CC3)c2c1C,-9.02
10,c1ccc(CNc2nc(-c3cccnc3)nc3ccccc23)cc1,-23.4
11,O=C1C(Cc2ccc3[nH]ccc3c2)NC(=S)N1c1ccccc1 (stereo not drawn),7.61
12,CCn1c(NCc2cccc(OC)c2OC)nc2ccccc21,-21
13,COc1cc(NC(=O)COC(=O)CCCC2=NS(=O)(=O)c3ccccc3N2)cc(OC)c1,14.4
14,O=c1nc2n(c3c4c(sc13)CCC4)CCC2,5.51
15,O=C(c1ccco1)N1CCCC(c2nc3c(nnn3Cc3ccccc3)c(=O)[nH]2)C1 (stereo not drawn),-8.47
16,O=C(NCc1ccccn1)C1CCN(S(=O)(=O)c2cccs2)CC1,-15.8
17,Cc1cccc(C(=O)NC2CCN(C(=S)NCc3ccco3)CC2)c1,-46.7
18,Cc1ccccc1OCC(O)Cn1c(=N)n(CCN2CCOCC2)c2ccccc21.Cl (stereo not drawn),-61.5
19,O=C(NNC(=S)Nc1ccccc1Cl)c1ccccc1,5.93
20,CCN1CCCC1CNC(=O)c1cn(CC)c2ccc(S(=O)(=O)N3CCCCCC3)cc2c1=O (stereo not drawn),-66.5
21,COc1ccc(-c2cn(-c3ccccc3)c(=S)[nH]2)cc1OC,16.1
